Test results taken from publication PMC7862700, “An all-to-all approach to the identification of sequence-specific readers for epigenetic DNA modifications on cytosine”.

What was measured:
Assay in all cases: DAPPL (digital affinity profiling via proximity ligation, sequencing); 10 mM Tris-HCl pH 7.5, 50 mM NaCl, 1 mM DTT, 4% glycerol, room temperature, 30 min; GST-TFs on glutathione beads, 16-mer random dsDNA library, 0.1% formaldehyde crosslink after washing; high values mean tight binding
Settings in all cases: protein: recombinant; tags: N-terminal GST; dsDNA, one strand shown
[1] = target: T1, ETV2 (Homo sapiens, UniProt O00321 1-342)
T1 sequence: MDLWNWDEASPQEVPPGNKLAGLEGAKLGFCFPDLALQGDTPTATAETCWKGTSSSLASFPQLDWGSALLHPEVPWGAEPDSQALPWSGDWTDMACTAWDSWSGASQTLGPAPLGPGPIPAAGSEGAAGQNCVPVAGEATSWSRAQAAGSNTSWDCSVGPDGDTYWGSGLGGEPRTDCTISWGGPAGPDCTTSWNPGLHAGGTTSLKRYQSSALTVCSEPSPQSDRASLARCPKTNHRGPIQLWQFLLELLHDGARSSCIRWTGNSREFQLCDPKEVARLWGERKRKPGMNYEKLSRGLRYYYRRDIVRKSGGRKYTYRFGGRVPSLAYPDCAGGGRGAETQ
Outline: (§1)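 A tag-only sample was pooled with DNA-barcoded human transcription factors that had been expressed in yeast as GST fusions and captured on glutathione beads. The pools were incubated for 30 min at room temperature with 200 nmole of a random double-stranded 16-mer DNA library in Tris/NaCl/DTT/glycerol buffer, then washed, crosslinked with 0.1% formaldehyde, proximity-ligated (BsaI/T4 ligase, 1 h, 37 °C), PCR-amplified and sequenced on an Illumina NextSeq500. Binding signal is each hexamer's read frequency for a factor divided by its frequency for the tag-only sample.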

[2] = target: T2, ELF3 (Homo sapiens, UniProt P78545 1-371)
T2 sequence: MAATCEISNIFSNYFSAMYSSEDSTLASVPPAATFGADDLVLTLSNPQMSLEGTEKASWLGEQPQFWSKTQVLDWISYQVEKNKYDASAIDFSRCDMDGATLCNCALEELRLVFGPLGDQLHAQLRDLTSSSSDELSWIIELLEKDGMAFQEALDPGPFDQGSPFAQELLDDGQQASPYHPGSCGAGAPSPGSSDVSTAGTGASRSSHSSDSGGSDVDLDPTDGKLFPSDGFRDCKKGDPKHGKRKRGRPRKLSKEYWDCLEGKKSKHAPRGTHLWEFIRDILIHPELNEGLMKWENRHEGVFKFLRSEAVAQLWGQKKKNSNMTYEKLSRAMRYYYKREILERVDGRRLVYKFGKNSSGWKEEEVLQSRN
Outline: as §1

[3] = target: ETV1 (Homo sapiens, UniProt P50549 1-477)
Outline: as §1

[4] = target: T3, ERF (Homo sapiens, UniProt P50548 1-548)
T3 sequence: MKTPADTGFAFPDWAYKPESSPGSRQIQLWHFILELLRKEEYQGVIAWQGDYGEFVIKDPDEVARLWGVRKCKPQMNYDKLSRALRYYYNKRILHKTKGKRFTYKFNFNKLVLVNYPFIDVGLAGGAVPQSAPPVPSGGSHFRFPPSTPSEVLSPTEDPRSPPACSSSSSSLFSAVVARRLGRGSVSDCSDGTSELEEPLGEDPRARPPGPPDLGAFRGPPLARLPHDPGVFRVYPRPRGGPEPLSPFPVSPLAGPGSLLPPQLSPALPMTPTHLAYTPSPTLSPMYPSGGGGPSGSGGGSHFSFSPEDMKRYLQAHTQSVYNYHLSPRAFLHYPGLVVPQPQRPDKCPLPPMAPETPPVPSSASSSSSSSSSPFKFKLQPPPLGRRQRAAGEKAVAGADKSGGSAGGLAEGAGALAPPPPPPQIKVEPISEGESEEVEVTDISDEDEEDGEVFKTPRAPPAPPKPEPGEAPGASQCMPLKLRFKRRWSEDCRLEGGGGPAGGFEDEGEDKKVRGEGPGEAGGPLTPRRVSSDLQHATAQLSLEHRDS
Outline: as §1

[5] = target: T4, ETV3L (Homo sapiens, UniProt Q6ZN32 1-361)
T4 sequence: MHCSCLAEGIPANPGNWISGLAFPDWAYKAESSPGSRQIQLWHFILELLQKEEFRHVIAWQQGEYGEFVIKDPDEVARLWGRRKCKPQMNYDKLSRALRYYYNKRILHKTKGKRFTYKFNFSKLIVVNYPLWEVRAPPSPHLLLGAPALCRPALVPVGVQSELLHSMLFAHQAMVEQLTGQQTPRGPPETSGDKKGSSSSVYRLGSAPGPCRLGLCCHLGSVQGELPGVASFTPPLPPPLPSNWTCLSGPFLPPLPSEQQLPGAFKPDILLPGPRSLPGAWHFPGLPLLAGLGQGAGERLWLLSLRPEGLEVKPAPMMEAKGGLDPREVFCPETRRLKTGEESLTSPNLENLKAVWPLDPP
Outline: as §1

[6] = target: T5, ETS2 (Homo sapiens, UniProt P15036 1-469)
T5 sequence: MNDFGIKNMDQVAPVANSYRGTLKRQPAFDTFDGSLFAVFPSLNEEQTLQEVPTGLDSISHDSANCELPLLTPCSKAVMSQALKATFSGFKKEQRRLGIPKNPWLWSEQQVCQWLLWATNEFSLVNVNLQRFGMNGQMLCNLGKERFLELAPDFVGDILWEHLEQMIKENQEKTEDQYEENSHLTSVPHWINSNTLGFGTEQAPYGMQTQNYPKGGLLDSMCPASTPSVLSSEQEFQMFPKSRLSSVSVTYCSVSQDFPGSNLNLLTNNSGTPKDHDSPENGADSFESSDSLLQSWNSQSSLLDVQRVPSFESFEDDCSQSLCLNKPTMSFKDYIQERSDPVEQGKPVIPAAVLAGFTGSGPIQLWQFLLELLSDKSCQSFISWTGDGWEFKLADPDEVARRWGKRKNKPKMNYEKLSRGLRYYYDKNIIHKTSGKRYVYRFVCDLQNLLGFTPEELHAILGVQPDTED
Outline: as §1

[7] = target: T6, SPDEF (Homo sapiens, UniProt O95238 1-335)
T6 sequence: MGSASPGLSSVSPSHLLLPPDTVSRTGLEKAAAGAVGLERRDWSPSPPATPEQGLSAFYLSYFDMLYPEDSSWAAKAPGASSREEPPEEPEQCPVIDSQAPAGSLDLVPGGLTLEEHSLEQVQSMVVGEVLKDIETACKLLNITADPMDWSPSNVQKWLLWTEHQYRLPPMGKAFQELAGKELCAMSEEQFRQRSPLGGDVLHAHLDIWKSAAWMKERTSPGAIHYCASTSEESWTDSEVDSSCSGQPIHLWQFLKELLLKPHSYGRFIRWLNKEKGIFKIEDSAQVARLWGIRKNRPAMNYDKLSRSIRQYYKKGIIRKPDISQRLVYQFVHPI
Outline: as §1

[8] = target: T7, ETV7 (Homo sapiens, UniProt Q9Y603 1-341)
T7 sequence: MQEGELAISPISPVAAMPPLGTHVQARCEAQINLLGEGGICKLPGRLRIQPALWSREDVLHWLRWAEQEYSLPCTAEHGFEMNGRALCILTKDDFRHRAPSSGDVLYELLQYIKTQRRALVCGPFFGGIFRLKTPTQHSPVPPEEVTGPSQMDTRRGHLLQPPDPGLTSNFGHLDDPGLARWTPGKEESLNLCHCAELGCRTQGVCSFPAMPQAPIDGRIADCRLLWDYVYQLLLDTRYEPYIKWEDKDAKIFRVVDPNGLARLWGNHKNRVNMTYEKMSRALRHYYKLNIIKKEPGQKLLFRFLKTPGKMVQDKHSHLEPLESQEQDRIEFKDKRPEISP
Outline: as §1

[9] = target: T8, ETV3 (Homo sapiens, UniProt P41162-2 1-143)
T8 sequence: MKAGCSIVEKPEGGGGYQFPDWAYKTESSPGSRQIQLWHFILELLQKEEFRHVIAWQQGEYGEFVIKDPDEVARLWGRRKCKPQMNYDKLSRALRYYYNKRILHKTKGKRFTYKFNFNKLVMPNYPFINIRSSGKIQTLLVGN
Outline: as §1

[10] = target: ETV6 (Homo sapiens, UniProt P41212 1-452)
Outline: as §1

ETV1, sequence (P50549 whole entry): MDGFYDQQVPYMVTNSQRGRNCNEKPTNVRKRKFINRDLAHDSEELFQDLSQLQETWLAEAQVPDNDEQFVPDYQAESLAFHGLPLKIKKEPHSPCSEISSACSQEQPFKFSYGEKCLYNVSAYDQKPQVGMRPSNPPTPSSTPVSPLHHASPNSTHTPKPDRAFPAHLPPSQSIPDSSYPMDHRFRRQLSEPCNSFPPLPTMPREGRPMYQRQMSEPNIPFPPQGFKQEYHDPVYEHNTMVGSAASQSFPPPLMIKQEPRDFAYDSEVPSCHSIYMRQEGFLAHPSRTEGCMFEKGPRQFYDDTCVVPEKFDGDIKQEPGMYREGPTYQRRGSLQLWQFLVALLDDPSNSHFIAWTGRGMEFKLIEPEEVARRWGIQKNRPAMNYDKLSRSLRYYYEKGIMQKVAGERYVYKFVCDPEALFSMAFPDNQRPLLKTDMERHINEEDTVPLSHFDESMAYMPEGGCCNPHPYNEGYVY
ETV6, sequence (P41212 whole entry): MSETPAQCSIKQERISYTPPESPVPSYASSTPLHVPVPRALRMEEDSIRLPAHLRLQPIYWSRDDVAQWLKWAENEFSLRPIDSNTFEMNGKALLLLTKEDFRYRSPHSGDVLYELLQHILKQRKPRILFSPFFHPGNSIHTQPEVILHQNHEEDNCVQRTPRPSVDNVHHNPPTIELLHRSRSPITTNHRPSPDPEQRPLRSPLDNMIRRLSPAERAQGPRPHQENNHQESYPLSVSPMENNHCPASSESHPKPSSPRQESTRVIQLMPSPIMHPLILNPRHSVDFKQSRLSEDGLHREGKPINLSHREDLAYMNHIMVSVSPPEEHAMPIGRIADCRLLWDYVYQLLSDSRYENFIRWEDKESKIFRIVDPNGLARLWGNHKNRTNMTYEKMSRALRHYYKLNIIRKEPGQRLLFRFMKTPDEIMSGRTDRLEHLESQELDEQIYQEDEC

## CCAACC
[1]
  binding signal: 1.08 fold enrichment (6-mer frequency, TF over GST control)
[2]
  binding signal: 1.08 fold enrichment (6-mer frequency, TF over GST control)
[3]
  binding signal: 1.04 fold enrichment (6-mer frequency, TF over GST control)
[4]
  binding signal: 1.14 fold enrichment (6-mer frequency, TF over GST control)
[5]
  binding signal: 1.09 fold enrichment (6-mer frequency, TF over GST control)
[6]
  binding signal: 1.18 fold enrichment (6-mer frequency, TF over GST control)
[7]
  binding signal: 1.11 fold enrichment (6-mer frequency, TF over GST control)
[8]
  binding signal: 1.07 fold enrichment (6-mer frequency, TF over GST control)
[9]
  binding signal: 1.11 fold enrichment (6-mer frequency, TF over GST control)
[10]
  binding signal: 1.08 fold enrichment (6-mer frequency, TF over GST control)
